{"source": "PubChem BioAssay (Tox21)", "note": "Where “and” joins values, the source holds several entries; their conditions need not be identical. Equal entries are not always repeated. Results filed as inconclusive are left out. Where a call stands in place of a potency, no number is given. Values without a mark were called inactive. Calls of active or inactive are those of the source. The call rests on the fitted dose curve; in most records, active means well fitted activation curve with a large enough effect in the repeat runs; inconclusive means weak or mixed curves; inactive means no such curve, though single readings can be large or run the other way. Potency means the concentration at half of the fitted maximal effect."}
{"assay": "qHTS assay for small molecules that induce genotoxicity in human embryonic kidney cells expressing luciferase-tagged ATAD5 (AID 651632); further: nearly all actives have a fitted effect of over 15% in size", "details": "HEK293T ATAD5-luciferase induction, 16 h; series mostly up to 83.3 µM; activation: at the top concentration", "text": "U.S. Tox21 Program National Center for Advancing Translational Sciences [NCATS] NIH Chemical Genomics Center [NCGC] U.S. Environmental Protection Agency [EPA] National Institutes of Environmental Health Sciences [NIEHS] National Toxicology Program [NTP] U.S. Food and Drug Administration [FDA] Tox21 Assay Overview: As cancer cells divide rapidly and during every cell division they need to duplicate their genome by DNA replication. The failure to do so results in the cancer cell death. Based on this concept, many chemotherapeutic agents were developed but have limitations such as low efficacy and severe side effects etc. A new cell based assay was developed to find the compounds that effectively block DNA replication either by directly damaging DNA or by inhibiting other cellular mechanisms. Enhanced Level of Genome Instability Gene 1 (ELG1; human ATAD5) protein levels increase in response to various types of DNA damage. Using a luciferase reporter-gene tagged with ATAD5, a cell-based assay [developed by Kyungjae Myung, NHGRI, NIH] was used to measure the induction of ATAD5 in human embryonic kidney cells (HEK293T). So, increase in luciferase activity can be used to identify the compounds that cause genetic stress.\nTox21 Assay Protocol Summary: For genotoxicity screening, 2,000 cells in 5 uL/well were dispensed into white, solid-bottom 1536-well plates using a Multidrop Combi (Thermo Scientific) dispenser. Following transfer of 23 nL compound or DMSO vehicle by a pin tool, the plates were incubated 16 hr at 37C and 5% CO2. 5 ul Amplite (AAT Bioquest, Inc.) was then added to each plate and following 30 min incubation at room temperature, luciferase activity was quantified on a ViewLux CCD-based plate reader.", "units": {"activation": "%"}}
{"smiles": "CC(=O)OC/C=C(C)/C=C/C=C(C)/C=C/C1=C(C)CCCC1(C)C", "Potency": "inactive"}
{"smiles": "CC(=O)CCC(C)C", "Potency": "inactive"}
{"smiles": "O=c1cc[nH]c(=O)[nH]1", "Potency": "inactive"}
{"smiles": "CC(=O)Oc1ccccc1C(=O)O", "Potency": "inactive"}
{"smiles": "COc1cc(C=O)ccc1O", "Potency": "inactive"}
{"smiles": "CCOC(=O)C(C)(C)Oc1ccc(Cl)cc1", "Potency": "inactive"}
{"smiles": "CC(C)=CCC/C(C)=C/CO", "Potency": "inactive"}
{"smiles": "Cc1ccc(O)c(-n2nc3ccccc3n2)c1", "Potency": "9.44 µM (active) and 6.11 µM (active)"}
{"smiles": "CO[C@H]1C=CO[C@@]2(C)Oc3c(C)c(O)c4c(O)c(c(/C=N/N5CCN(C)CC5)c(O)c4c3C2=O)NC(=O)/C(C)=C\\C=C[C@H](C)[C@H](O)[C@@H](C)[C@@H](O)[C@@H](C)[C@H](OC(C)=O)[C@@H]1C", "Potency": "inactive"}
{"smiles": "CN(C)C=O", "Potency": "inactive"}
{"smiles": "CCn1cc(C(=O)O)c(=O)c2ccc(C)nc21", "Potency": "inactive"}
{"smiles": "Cc1cccc2ccccc12", "Potency": "inactive"}
{"smiles": "CCCCCCCCOc1ccc(C(=O)c2ccccc2)c(O)c1", "Potency": "inactive"}
{"smiles": "Oc1cccc(O)c1", "Potency": "inactive"}
{"smiles": "CCCCC/C(C=O)=C\\c1ccccc1", "Potency": "inactive"}
{"smiles": "O=C(O)Cc1cccc2ccccc12", "Potency": "inactive"}
{"smiles": "C[C@]12C=CC(=O)C=C1CC[C@@H]1[C@@H]2C(=O)C[C@@]2(C)[C@H]1CC[C@]2(O)C(=O)CO", "Potency": "inactive"}
{"smiles": "CC1=C(/C=C/C(C)=C/C=C/C(C)=C/C(=O)O)C(C)(C)CCC1", "activation": 6.25}
{"smiles": "OC[C@@H](O)[C@@H](O)[C@H](O)[C@H](O)CO", "Potency": "inactive"}
{"smiles": "CC(O)COc1ccccc1", "note": "(stereo not given)", "Potency": "inactive"}
{"smiles": "CC(C)(C)NCC(O)c1ccc(O)c(CO)c1", "note": "(stereo not given)", "Potency": "inactive"}
{"smiles": "N[C@@H](Cc1c[nH]c2ccc(O)cc12)C(=O)O", "Potency": "inactive"}
{"smiles": "C=CC(=O)NC(C)(C)CS(=O)(=O)O", "Potency": "inactive"}
{"smiles": "CCCCCCCCCCCCCC(=O)OC(C)C", "Potency": "inactive"}
{"smiles": "COc1ccc(O)cc1", "Potency": "inactive"}
{"smiles": "NCCNc1cccc2ccccc12", "Potency": "inactive"}
{"smiles": "C=C(C)OC(C)=O", "Potency": "inactive"}
{"smiles": "COc1cc(O)c(C(=O)c2ccccc2)cc1S(=O)(=O)O", "Potency": "inactive"}
{"smiles": "NC(=O)N1c2ccccc2C=Cc2ccccc21", "Potency": "inactive"}
{"smiles": "CCCCNC(=O)NS(=O)(=O)c1ccc(N)cc1", "Potency": "inactive"}
{"smiles": "Cc1c(N(C)CS(=O)(=O)O)c(=O)n(-c2ccccc2)n1C", "Potency": "inactive"}
{"smiles": "O=C1OC(c2ccc(O)cc2)(c2ccc(O)cc2)c2ccccc21", "Potency": "inactive"}
{"smiles": "COc1ccccc1O", "Potency": "inactive"}
{"smiles": "CC(=O)/C=C/C1=C(C)CCCC1(C)C", "Potency": "inactive"}
{"smiles": "C[C@]12C[C@H](O)[C@H]3[C@@H](CCC4=CC(=O)CC[C@@]43C)[C@@H]1CC[C@@H]2C(=O)CO", "Potency": "inactive"}
{"smiles": "CCCCOC(=O)CCCCCCCCC(=O)OCCCC", "activation": 3.44}
{"smiles": "C#C[C@]1(O)CC[C@H]2[C@@H]3CCC4=CC(=O)CC[C@@H]4[C@H]3CC[C@@]21CC", "Potency": "inactive"}
{"smiles": "COc1ccccc1NC(=O)CC(C)=O", "Potency": "inactive"}
{"smiles": "C[C@]12CC[C@@H]3c4ccc(O)cc4C[C@@H](CCCCCCCCCS(=O)CCCC(F)(F)C(F)(F)F)[C@H]3[C@@H]1CC[C@@H]2O", "note": "(stereo not given in full)", "Potency": "inactive"}
{"smiles": "COC(=O)C1CCC(C(=O)OC)CC1", "note": "(stereo not given)", "Potency": "inactive"}
